The values below come from PubChem BioAssay (NCI).

This is part of a sample that, as a whole, favours compounds with a hit. Of some 83,000 tested, about 20% had one in any assay.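 How to read the values: 0–100, growth inhibition (40 = 60% inhibited); 0, no net growth; -100 to 0, cell death (-40 = 40% of starting cells died; -100 = all dead).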 Values without a mark were called inactive. Calls of active or inactive are those of the source. How the source made its calls: active means growth percent below 10; inactive means the rest.

The test concerns HL-60(TB) leukemia. The experiment in a line: NCI-60 one-dose screen, 48 h (100 = growth as untreated, 0 = no growth, -100 = all killed). Conditions: 10 µM unless noted.
As to `O=C(/C=C/c1ccc(Cl)c(Cl)c1)Nc1ncc(Cc2ccc(Cl)c(Cl)c2)s1`, the growth is 48.2%.

On to `Cn1cc(C2=C(c3coc4cc(Br)ccc34)C(=O)NC2=O)c2ccccc21`, for which the growth is 44.5%.

Take `COc1cc(-c2nc(-c3ccccc3)[nH]c2-c2ccnc(NCCCNS(=O)(=O)c3ccc(C)cc3)n2)ccc1F`: the growth was 93.4%.

Consider `CS(=O)(=O)c1ccc(-c2nn(-c3ccccc3)cc2/C=N/NC(=O)c2nc(N)n[nH]2)cc1`, for which the growth was 76.8%.

As for `O=C1c2c(c3c4cccnc4[nH]c3c3ccc4ccccc4c23)C(=O)N1CCO`, the growth is 97.1%.

For the molecule `Cc1cc2nc3c4cc(C#N)ccc4n(CCN(C)C)c3nc2cc1C`, the growth was -35.7% (active).

For the molecule `CSc1ccc2c(c1)N(C(=O)/C(C#N)=C/c1c[nH]c3ccccc13)c1ccccc1S2`, the growth is 12.8%.

For the molecule `CC(=O)c1ccc(Nc2nc(SC(C)C)nc(-c3ccccc3)c2C#N)cc1`, the growth is 83.8%.

On to `CN(C)c1ccc(-c2cc(-c3c[nH]c4ccccc34)nc(N)c2C#N)cc1`, for which the growth was 20.6%.

On to `Cc1ccc(/C(N)=N/C(N)=N/c2nc3ccccc3s2)cc1`, for which the growth is 81.6%.

For `C#CCN(C)CCCOc1ccc(NCc2ccc(/C=C/C(=O)NO)cc2)cc1Cl`, the growth was 6.07% (active).

As for `CCCCCCNC(=O)Oc1ccc(/C(=C(\C)c2ccc(Cl)cc2)c2ccc(OCCN(C)C)cc2)cc1`, the growth is -8.4% (active).

As to `O=C(/C=C1\C=CN(CCCCCCF)c2ccccc21)n1ccc2ccccc21`, the growth is 109%.

On to `COc1ccc(S(=O)(=O)NCCCNc2nccc(-c3cn(C(C)(C)C)nc3-c3ccc(Cl)c(OC)c3)n2)cc1`, for which the growth is 124%.

Consider `N#Cc1c(-c2ccc(F)cc2)nc2c(C#N)c(Nc3ccccc3)nn2c1N`, for which the growth was 104%.

`CC(Nc1ncnc2ccc(-c3cnc(N)nc3)cc12)c1ccccc1` (centres undefined): the growth is 35.3%.

As to `C[C@@H](Nc1ncnc2ccc(-c3cnc(Cl)c(NS(C)(=O)=O)c3)cc12)c1ccccc1`, the growth was 39%.

As to `O=C(Nc1ccc(Cl)c(C(F)(F)F)c1)Nc1ccc2oc(=O)ccc2c1`, the growth was 26%.

Regarding `Fc1ccccc1/C=C(/C1=NCCN1)n1cnc2ccccc21`, the growth was 94.5%.

As for `O=C(Nc1ccc(Cl)cc1)Nc1nc2ccc([N+](=O)[O-])cc2s1`, the growth was -51% (active).

As to `CN(c1ccc(Cl)cc1)S(=O)(=O)c1ccc(-c2cnc(C3CC3)o2)cc1`, the growth was -15.9% (active).

As to `COc1cc2cc(Oc3ccc(NC(=O)Nc4cc(C(F)(F)F)cc(C(F)(F)F)c4)cc3)c(C)nc2cc1OCCN(C)C`, the growth was 109%.

For `CCN(CC)S(=O)(=O)c1ccc(-c2nc(C(Cl)Cl)nc3cc(-c4ccc(F)cc4)nn23)cc1`, the growth is 4.64% (active).

`CSc1ccc(/C(=N/N=C(N)N)c2ccc(Cl)cc2)cc1`: the growth was -45.1% (active).

In the case of `COc1ccc(NC2=C(Cl)C(=O)c3nc(C)ccc3C2=O)cc1OC`, the growth was 9.95% (active).

In the case of `COc1cccc2c1C=CC1(O2)Oc2cccc(OC)c2C=C1C` (centres undefined), the growth was 0.839% (active).

Take `CN1CCN(c2ccc(Nc3nc(NCCNS(=O)(=O)c4ccccc4)c4sccc4n3)cc2)CC1`: the growth is 103%.

In the case of `CCOC(=O)c1c(NC(=O)c2ccc(C(C)(C)C)cc2)sc2cc(OCCN3CCCCC3)ccc12`, the growth is 27.1%.

In the case of `NC(N)=Nc1ccc(Oc2cccc(NC(N)=Nc3ccc(Br)cc3)c2)cn1`, the growth was 64.8%.

With `COc1cc(-c2nn(C(C)(C)C)cc2-c2ccnc(NCCCNS(=O)(=O)c3ccc(C)cc3)n2)ccc1Cl`, the growth was 108%.

For `COc1ccc(-c2nc(C#N)c(N3CCC(S(=O)(=O)N4CCOCC4)CC3)o2)cc1`, the growth is 117%.

`C=C(C=O)[C@@H]1CC[C@]2(C)[C@H](C(=O)C=C3[C@H]4C[C@](C)(C(=O)OC)CC[C@]4(C)CC[C@]32C)[C@@]1(C)CCC#N`: the growth was -27.3% (active).

As for `CC1(C)CC[C@]2(C(=O)N3CCCNCC3)CC[C@]3(C)C(=CC[C@@H]4[C@@]5(C)CCC(=O)C(C)(C)[C@@H]5CC[C@]43C)[C@H]2C1`, the growth was 104%.

Regarding `c1ccc2c(NCCCN3CCOCC3)c3oc4ccccc4c3nc2c1`, the growth is -21.5% (active).

Consider `CNC(=O)c1c(NC(=O)c2cccc(C(F)(F)F)c2F)sc2c1CCC(=O)C2`, for which the growth is 4.41% (active).

Regarding `COc1ccccc1/C=C/C=N/NC1=NC2C(S1)N(C)C(=O)N2c1ccccc1` (centres undefined), the growth was -25.7% (active).

Take `O=[N+]([O-])c1ccc(-c2nnc(SCc3ccc(O)c4ncccc34)n2-c2ccccc2)cc1`: the growth was 32.5%.

For `C[C@H]1OCC2(CCN(c3cnc(C(=O)Nc4cc(F)cc5cccnc45)cn3)CC2)[C@H]1N`, the growth is 18.9%.

Take `O=C(CCCCCCN1CC(=O)N2[C@@H](c3cccs3)c3[nH]c4ccccc4c3C[C@H]2C1=O)NO`: the growth is 100%.
